TRPV1 PAM = HTS Assay for Compounds that Act as Potentiators of the Vanilloid Receptor 1 | TRPV1-expressing cells, Fluo-8 calcium influx, capsaicin EC20 potentiation | potentiation, % at 8.33 µM | 320,000 compounds, 0.02% hits; in the data active means potentiation above about 80%; inconclusive means between about 30% and that limit; further: 0% is about no effect
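TRPV1-expressing cells were cultured overnight at 35.5C and loaded with Fluo-8 calcium dye for 40 to 90 min at room temperature. After a 10 s baseline, compound was added and calcium influx was read kinetically for 3 min (ex 480/em 520 nm).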
RORgamma inh = qHTS for inhibitors of ROR gamma transcriptional activity. Nuclear receptor ROR-gamma (Mus musculus), P51450. Drosophila S2 Gal4-RORgamma UAS-luciferase reporter, 20 h. Potency, µM (series often up to 53.6 µM), without a hit: at the highest dose activity change, negative = inhibition, actives largely listed as inhibitors. 310,000 compounds, 5.4% hits. AID 2551, 2010; further: potency means the concentration at half of the fitted maximal effect; on the % scale 0 is the no-effect control and ±100 the full control effect; nearly all actives have a fitted effect of over 60% in size
Target sequence (P51450 whole entry, looked up, the tested form may be a part): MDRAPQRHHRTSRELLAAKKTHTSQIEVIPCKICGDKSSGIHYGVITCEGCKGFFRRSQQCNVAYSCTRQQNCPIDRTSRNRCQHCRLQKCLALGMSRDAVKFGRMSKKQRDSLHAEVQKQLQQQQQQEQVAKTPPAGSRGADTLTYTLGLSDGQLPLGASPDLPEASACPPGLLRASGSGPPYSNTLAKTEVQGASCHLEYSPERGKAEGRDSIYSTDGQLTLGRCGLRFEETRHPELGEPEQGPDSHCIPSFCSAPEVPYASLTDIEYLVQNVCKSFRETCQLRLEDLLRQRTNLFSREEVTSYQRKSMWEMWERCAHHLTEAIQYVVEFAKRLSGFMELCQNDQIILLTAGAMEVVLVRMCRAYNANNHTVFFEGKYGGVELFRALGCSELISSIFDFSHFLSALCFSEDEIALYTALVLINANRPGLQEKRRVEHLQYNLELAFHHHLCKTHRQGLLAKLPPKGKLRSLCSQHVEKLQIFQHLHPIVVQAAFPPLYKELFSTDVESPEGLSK
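Using a luciferase readout, inhibitors were identified by reduced reporter activity in Drosophila cells coexpressing a copper-inducible Gal4–ROR gamma fusion and UAS-driven Photinus luciferase, incubated 20 hr after 700 uM copper sulfate.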
TRPV1 ag = HTS Assay for Compounds that Act as Agonists of the Vanilloid Receptor 1; Transient receptor potential cation channel subfamily V member 1 (Homo sapiens), Q8NER1; TRPV1-expressing cells, Fluo-8 calcium influx, agonist mode; activation, % at 8.33 µM; 320,000 compounds, 0.19% hits; AID 540275, 2011; in the data active means activation above about 80%; inconclusive means between about 30% and that limit; further: 0% is about no effect
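Cells expressing TRPV1 were dye-loaded with Fluo-8 and read kinetically: 10 s baseline, 3 min after compound (agonist portion), then 2 min after EC20 capsaicin (allosteric enhancer portion). Calcium-bound dye fluorescence at 480/520 nm.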
uPA generation = qHTS for Inhibitors of Cell Surface uPA Generation; Potency, µM (top dose mostly 38.3 µM), for inactives: at the top dose activity change, negative = inhibition, hits mostly inhibitors; cell surface uPA generation assay, qHTS; AID 540303, 2011; 330,000 compounds, 0.31% hits; active means well fitted inhibition curve with a large enough effect; inconclusive means small, poorly fitted or top-dose-only effect; inactive means no such curve, though single readings can be large or run the other way; tested in mouse RAW 264.7 cells; further: potency means the concentration at half of the fitted maximal effect; on the % scale 0 is the no-effect control and ±100 the full control effect; nearly all actives have a fitted effect of over 55% in size
Gal4-VP16 FLuc = VP16 counterscreen qHTS for inhibitors of ROR gamma transcriptional activity. Drosophila S2 Gal4-VP16 UAS-luciferase, luminescence, 20 h. Potency, µM (titrated, usually from 53.6 µM), inactives show top-dose activity, negative = inhibition, actives largely listed as inhibitors. 310,000 compounds, 3.5% hits;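 further: Gal4-VP16 expression switched on by copper sulfate through the metallothionein promoter; potency means the concentration at half of the fitted maximal effect; on the % scale 0 is the no-effect control and ±100 the full control effect; nearly all actives have a fitted effect of over 50% in size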
Active calls of the source: *; i = inactive; ? = inconclusive; nt = no result given; [ ] = dose if it differs, or a comment. Rows were chosen to be rich in hits. Some 5.8% of all compounds tested hit in one or more screens of this group. Unless noted, the call rests on the fitted dose curve; in most records, active means well fitted curve in the direction sought with a large enough effect; inconclusive means small, poorly fitted or top-dose-only effect, or another doubt; inactive means no such curve, though single readings can be large; an effect the other way counts as inactive or inconclusive.

SMILES	TRPV1 PAM	RORgamma inh	TRPV1 ag	uPA generation	Gal4-VP16 FLuc
Cc1ccnc(NC(=O)c2sc3cc(Cl)ccc3c2Cl)c1	-15	2µM*	2	10%	?
NC1=NN=C(c2ccc3c(c2)OCCO3)CS1	-7	10µM*	6	-10%	10µM*
CCCN(CCC)S(=O)(=O)c1ccc(C(=O)Nc2nnc(-c3cc(OC)cc(OC)c3)o2)cc1	0	0.16µM*	0	-4%	0.28µM*
COc1ccc(C(=O)OCC(=O)Nc2nnc(-c3ccccc3)o2)cc1	-6	4µM*	0	3%	5µM*
Nc1c(C(=O)N2CCOCC2)sc2nc3c(cc12)CCCC3	-6	10µM*	4	2%	?
CCc1cccc2c(C(=S)N3CCCC3)c[nH]c12	-3	23%	2	-4%	-10%
FC(F)(F)c1ccccc1-n1c(-c2ccco2)n[nH]c1=S	4	14µM*	2	7%	?
O=C(Cc1ccc(-n2c(=O)[nH]c3ccsc3c2=O)cc1)N1CCN(c2ccc(Cl)cc2)CC1	-10	15%[10 µM]	-2	18%	2%
COc1ccc(C(=O)N2CCOC23CCN(c2ncccn2)CC3)cc1	3	9%	1	-5%	4%
CCc1cccc(NC(=S)Nc2ccc(CN3CCOCC3)cc2)c1	-6	11µM*	2	1%	20µM*
NC(=S)N/N=C\c1c(OCc2ccccc2Cl)ccc2ccccc12	12	1.1µM*	-3	-10%	3.2µM*
COc1ccc(/C=C/C(=O)c2ccc(OC)cc2OC)cc1	15	13%	-1	?	-6%
C=CCn1c(-c2c[nH]c3ccccc23)n[nH]c1=S	11	3%[10 µM]	-2	6%	?
N#CC1=C(SCC(=O)NC23CC4CC(CC(C4)C2)C3)NC(=O)C(C#N)C12CCCCC2 (stereo not drawn)	3	?	13	3%	16µM*
CCOc1ccc(NC(=S)NC(=O)c2cncc(Br)c2)cc1	nt	nt	nt	-3%	nt
COc1ccc(-c2nnc3n2N=C(c2cc(OC)ccc2OC)CS3)c(OC)c1	nt	-10%	nt	nt	0%
CNC(=S)N/N=C/c1c2ccccc2c(Cl)c2ccccc12	2	4.5µM*	3	-1%	5µM*
CC(=O)OC[C@@H]1O[C@H](CCON=C(C)C)C=C[C@@H]1OC(C)=O	nt	0%[10 µM]	nt	nt	-7%[10 µM]
O=C1CC(c2ccco2)CC2=C1C(c1ccc(O)cc1)n1nc(C(F)(F)F)nc1N2 (stereo not drawn)	12	nt	1	nt	nt
O=C(Nc1nccs1)c1ccc2ccccc2c1	-10	7.9µM*	?	?	6.3µM*
CC(C)(C)OC(=O)NC(Cc1ccccc1)C(=O)NC1COC2CC(n3ccc(=O)[nH]c3=O)OC12 (stereo not drawn)	nt	8%	nt	nt	-3%
CSc1cccc(NC(=S)N(CCCN2CCCC(C)C2)Cc2cccs2)c1 (stereo not drawn)	9	11µM*	?	-7%	27%[10 µM]
O=C(Cc1cccs1)NNC(=S)NCc1ccc(Cl)cc1	0	4µM*	0	-2%	-15%
N/C(=N\OC(=O)c1ccc(Cl)cc1Cl)c1ccccn1	7	7.1µM*	12	2.8µM*	?
COc1cccc(NC(=O)c2cc3ccccc3o/c2=N\O)c1	-1	8.9µM*	29	?	20µM*
SMILES	TRPV1 PAM	RORgamma inh	TRPV1 ag	uPA generation	Gal4-VP16 FLuc
Cc1ccc(CSc2ncnc3onc(C)c23)cc1	-5	-1%	1	3%	-5%
CN1CCN(C(=O)C(N)Cc2ccccc2)CC1 (stereo not drawn)	3	3%	4	nt	1%
COc1cc(N)c(Cc2nccc3cc(OC)c(OC)cc23)cc1OC	-2	-38%	-1	-3%	10%
CC(=O)NCCCS(=O)(=O)O	nt	24%	nt	nt	0%
CCCCC/C=C\C/C=C\C/C=C\C/C=C\CCCCCC(=O)NCCCC(=O)O	nt	10%	nt	nt	-5%
CCOc1ccccc1NC(=S)Nc1ncccc1C	-15	7.1µM*	13	-11%	7.1µM*
CN(C)c1nc(NCc2ccccc2)nc(N/N=C/c2ccc(Br)cc2)n1	4	2.8µM*	3	13%	13µM*
COc1ccc(CN(C)C(=O)c2cc(S(=O)(=O)N3CCOCC3)ccc2N2CCCC2)cc1	19	nt	-5	-2%	nt
Cn1c(CSc2nc3ccccc3n2C)nc2ccccc21	-4	10µM*	8	2%	-23%
O=C(NCC1CCCO1)c1cc2ccccc2oc1=O (stereo not drawn)	4	-3%	1	2%	0%
CN1C/C(=C/c2ccsc2)C(=O)/C(=C/c2ccsc2)C1	-13	-97%	10	-11%	?
CCOc1ccc(CNC(=O)C2CCN(c3nnc(C)c4c(C)n(-c5ccc(C)cc5)nc34)CC2)cc1	-6	?	?	?	?
COc1cc(NC(=O)Cc2nn(C)c(=O)c3ccccc23)cc(OC)c1	-10	?	?	-5%	?
CCOC(=O)C1CCN(C(=S)Nc2ccc(Cl)cc2C)CC1	3	14µM*	2	2%	?
Cc1nc(N)sc1-c1csc(Nc2ncccn2)n1	0	6.3µM*	4	-3%	?
Cc1ccc(C(=O)NNC(=O)C2CCN(c3ncccn3)CC2)cc1	10	7%	0	-1%	2%
Cc1occc1C(=O)N/N=C/C=C\c1ccccc1[N+](=O)[O-]	-7	?	3	-1%	?
Cc1cc(C)c(OCC(=O)Nc2nnc(-c3ccco3)o2)c(C)c1	?	13µM*	1	0%	?
Cc1cc(C)c2c(N)c(C(=O)Nc3ncc(C)s3)sc2n1	5	2µM*	-1	-16%	2.8µM*
N#C/C(=C\c1ccc(N2CCOCC2)o1)C(=O)NC1CCCCC1	-21	43%	26	-3%	1%
